Shown are actives, neighbours in structure and some others; about 19% of the full set was active somewhere.
HT1080 IDH1KD tx – kills HT-1080 cells with IDH1 knockdown | HT-1080 IDH1 knockdown viability, ATP luminescence, 48 h | Potency, µM (doses to about 46.1 µM), for inactives: at the top dose activity, negative = toxicity, most hits filed as cytotoxic | hit rate 2% among 360,000;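 also: potency is read from the fitted curve at half-maximal effect; 0% = DMSO wells and -100% = cell-free medium wells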
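Viability of IDH1-knockdown HT-1080 fibrosarcoma cells was assessed by CellTiter-Glo after 48 h at 37 °C with titrated compound; concentration-effect curves were classified by fit quality and response size.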
TDP1 cell CPT – growth inhibition of DT40 Tdp1-/-;hTDP1 cells with camptothecin (screen for TDP1 inhibitors); Potency, µM (titrated, usually from 46.2 µM), for the others: at the highest dose activity change, negative = growth inhibition, hits mostly inhibitors; AID 686979; hit rate 12% among 420,000; chicken DT40 Tdp1-/-;hTDP1 cells + 20 nM CPT, ATP luminescence, 48 h; also: potency is read from the fitted curve at half-maximal effect; nearly all actives have a fitted effect of over 55% in size
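Chicken DT40 Tdp1-/- cells stably complemented with human TDP1 were seeded at 400 cells/well in medium containing 20 nM camptothecin, exposed to pin-transferred compounds, and grown at 37 °C for at least 48 hr. Viability was read as ATP luminescence.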
DT40 TDP1 no CPT – qHTS for Inhibitors of human tyrosyl-DNA phosphodiesterase 1 (TDP1): qHTS in cells in absence of CPT; DT40 Tdp1-/- hTDP1 cells, no CPT, ATP luminescence, 48 h; Potency, µM (titrated, usually from 46.2 µM), inactives show at the highest dose activity change, negative = growth inhibition, hits mostly inhibitors; hit rate 15% among 420,000; AID 686978, 2013; also: potency is read from the fitted curve at half-maximal effect; nearly all actives have a fitted effect of over 55% in size
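Growth kinetics read by CellTiter-Glo luminescence after ≥48 hr at 37 °C. Cells: DT40 Tdp1-/- stably carrying human TDP1, 400 per well, compound exposure in the absence of CPT (DMSO vehicle).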
IL-1B inflam inh – inflammasome signaling inhibition, IL-1 beta readout; AID 743279; hit rate 4.7% among 360,000; THP-1 LPS/ATP IL-1B secretion, AlphaLISA, 16 h; stronger effect = lower value; activity change, % at 57.5 µM; in the data active = activity change below about -50%; inconclusive = mostly about -30% to -49%
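THP-1 cells pretreated 1 hr with compounds (up to 57.5 uM final), then stimulated with LPS (250 ng/mL final) plus ATP (1.25 mM final); secreted IL-1B measured by AlphaLISA after 16 hr, decreased signal indicating inhibition.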
HT1080NT lethal – kills 2HG-producing HT-1080-NT fibrosarcoma cells; Potency, µM (top dose mostly 46.1 µM), without a hit: at the top dose activity, negative = less viability, usual class: cytotoxic; HT-1080-NT fibrosarcoma viability, CellTiter-Glo ATP luminescence, 48 h; hit rate 1.6% among 360,000; AID 686970;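 also: NT is the 2HG producing partner of a matched IDH1 knockdown line; potency is read from the fitted curve at half-maximal effect; 0% = DMSO-treated cells and -100% = media-only wells without cells; nearly all actives have a fitted effect of over 55% in size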
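750 cells/well, RPMI + 5% FBS; 2 h settle, compound pin-transfer, 48 h at 37 degrees C. CellTiter-Glo 10 min RT, luminescence. Normalized to DMSO and media-only wells.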
* hit, by the source's call; i = inactive; u = inconclusive; x = no result given; ! = not active in a repeat; [ ] = remark or other dose. Unless noted, calls follow the shape of the dose curve; as a rule, active = well fitted curve in the direction sought with a large enough effect; inconclusive = small, poorly fitted or top-dose-only effect, or another doubt; inactive = no such curve, though single readings can be large; an effect the other way counts as inactive or inconclusive. Unless noted, % is scaled to controls: 0 for no effect and ±100 for the full control effect.

SMILES	HT1080 IDH1KD tx	TDP1 cell CPT	DT40 TDP1 no CPT	IL-1B inflam inh	HT1080NT lethal
Cc1cccc(C)c1N1C(=O)c2ccccc2NC(=O)C1C(=O)NCCc1ccccc1F (stereo not drawn)	17%	2%	u	0	7%
COc1ccc(-c2cn3nc(N4CCC(C(=O)Nc5ccc(C)cc5)CC4)sc3n2)cc1	x	u	21µM*	x	x
O=C(NCc1ccccc1)C1CCN(S(=O)(=O)c2ccc3c(c2)CCCN3C(=O)C2CCC2)CC1	x	16µM*	u	x	x
O=C(C[C@H]1C[C@H](C(=O)N2CCCCC2)[C@@]2(CCc3ccccc3)c3[nH]c4cc(-c5ccco5)ccc4c3CCN2C1=O)NCc1cccc(C(F)(F)F)c1	1%	u	21µM*	-1	-3%
O=C(Nc1nc2ccccc2[nH]1)c1ccc(Br)o1	u	u	15µM*	15	u
Cc1nc(C(=O)N2CCCC(N3CCN(c4ccccc4C)CC3)C2)cs1 (stereo not drawn)	3%	15µM*	u	4	0%
CCN(Cc1cnn(C)c1)C(=O)c1cc(COc2ccc3c(c2)CCCC3)on1	0%	16µM*	12µM*	-6	0%
COc1cc(NC(=O)c2cc([N+](=O)[O-])ccc2NC(=O)CNC2CCCCC2C)cc(OC)c1 (stereo not drawn)	0%	u	u	-19	u
COc1ccc(CNc2nc(SCc3ccccc3Cl)nc3ccccc23)cc1	x	u	16µM*	x	x
CN(C(=O)c1cc2c(s1)-c1ccccc1S(=O)(=O)C2)c1ccccc1	-1%	12µM*	23µM*	7	0%
COc1cc(C(=O)NNC(=O)c2ccc(NC(=O)C(C)(C)C)cc2)cc(OC)c1OC	11%	2%	u	-3	-1%
CCOC(=O)C1=C(CBr)NC(=O)NC1C (stereo not drawn)	22%	-22%	u	7	13%
CC1CN(C/C(=N\O)C23CC4CC(CC(C4)C2)C3)CC(C)O1 (stereo not drawn)	-6%	-27%	u	43	1%
Nc1c(Cl)c(Cl)nc(C(=O)OCC(=O)NC2CCCCC2)c1Cl	11%	1%	7%	i	6%
Cc1ccc(S(=O)(=O)N(C)CCCC(=O)NCc2ccc3c(c2)OCO3)cc1	1%	-15%	23µM*	26	2%
O=c1oc2ccccc2c(Nc2cc3ccccc3cc2O)c1[N+](=O)[O-]	u	5.8µM*	5.8µM*	55	u
CN(C)CCCN(C(=O)c1ccc2ccccc2c1)c1nc2cc3c(cc2s1)OCO3	u	21µM*	u	-93*	u
COc1ccc(NC(=O)C2CCN(c3cnccn3)CC2)cc1OC	9%	15%	-23%	-3	12%
O=C1CCCC2=C1C(c1ccc(Cl)cc1)C1C(=O)c3ccccc3C1=N2 (stereo not drawn)	u	u	u	-55*	u
O=C(CCCN1C(=O)/C(=C\c2cccc(Br)c2)SC1=S)Nc1ccc(C(=O)O)cc1	13%	6%	-16%	-4	-1%
O=C(c1cc2ccccc2o1)N1CCN(C/C=C/c2ccccc2)CC1	-27%	15µM*	u	-55*	u
Cc1ccc(N(CC(=O)NC2CCCC2)C(=O)CNC(=O)c2cccs2)cc1F	9%	2%	-3%	0	14%
O=C(NC1CCN(Cc2ccccc2)CC1)c1cn(-c2ccccc2)nc1-c1cccnc1	7%	-29%	-25%	-91*	5%
O=C(O)c1ccccc1Nc1ccccc1	-4%	21µM*!	u	9	-7%
CCC(CO)Oc1cc(NC(=O)c2ccccc2)c2ncn(C(C)C)c2c1 (stereo not drawn)	7%	u	u	-16	6%
SMILES	HT1080 IDH1KD tx	TDP1 cell CPT	DT40 TDP1 no CPT	IL-1B inflam inh	HT1080NT lethal
CC1CCC(C(=O)NC(C(=O)OCC(=O)c2ccccc2)C(C)C)CC1 (stereo not drawn)	x	18µM*	18µM*	x	x
CCC(C)N1C(=O)S/C(=C/c2ccc(N3CCOCC3)cc2C)C1=O (stereo not drawn)	-19%	21µM*	23µM*	0	5%
N#C/C(=C\c1ccccc1[N+](=O)[O-])C(=O)NCc1ccccc1	-16%	-21%	21µM*	-29	-22%
Cc1cc(C(=O)COC(=O)C2=COCCO2)c(C)n1-c1ccc2c(c1)OCO2	-11%	u	u	-2	-9%
Cc1ccc(N/C(C(Cl)=C(Cl)Cl)=C(/Cl)[N+](=O)[O-])c(C)c1	-5%	23µM*	16µM*	-18	-5%
CCOC(=O)c1nnn(CC(=O)NC(=O)Nc2ccc(F)cc2)c1C(=O)OCC	-2%	-12%	-26%	-5	-3%
CCN(CC)c1ccc(NC(=O)CN2C(=O)c3cccnc3Oc3ccccc32)c(C)c1	x	16µM*	16µM*	x	x
COC(=O)c1cc(C(=O)OC)cc(S(=O)(=O)Nc2ccc(Cl)c(N)c2)c1	1%	-1%	-5%	23	-1%
COc1ccc(OC)c(NC(=O)c2cc(-c3ccc(F)cc3OC(C)C)n[nH]2)c1	-16%	16µM*	21µM*	-17	-5%
Cc1ccc(S(=O)(=O)N2C[C@H]3[C@H]4C(=O)N(c5ccccc5)C(=O)[C@H]4C[C@H](OC(=O)Nc4c(C)noc4C)[C@@]3(O)C2)cc1	17%	-27%	u	-22	9%
NNc1nc(NCc2ccccc2)nc(N2CCOCC2)n1	0%[9.24 µM]	-7%	u	-20	-17%
CC(=O)Nc1sc(C)c(C)c1C(=O)OCCOc1ccccc1	-30%	-7%	u	14	-18%
O=C(C1CCC(CNS(=O)(=O)c2cccc3nsnc23)CC1)N1CCN(c2ccccn2)CC1 (stereo not drawn)	-11%	u	23µM*	10	-17%
Oc1ccc(NC(=S)Nc2ccc(F)cc2)cc1	1%	0%	u	-1	-1%
O=c1c2c(nc3cc(-c4ccc(Br)cc4)[nH]n13)CCCC2	-2%	u	u	-61*	-3%
O=C(NCCCN1CCCC1=O)c1ccc(S(=O)(=O)Nc2cccc(C(F)(F)F)c2)cc1	-4%	u	21µM*	28	-12%
CCOC(=O)N(C)c1c(CC)nc2c(OCCOc3ccccc3)cccn12	21%	u	16µM*	-15	11%

High-throughput results: PubChem, National Center for Advancing Translational Sciences (NCATS)
